{"source": "the supplement of paper PMC10338343", "note": "± gives the standard deviation.", "data": [{"test_system": "MILI (PIWIL2) piRISC loaded with piRNA #1 (26 nt)", "assay": "pre-steady-state target cleavage rate (min^-1); guide: piRNA #1 5'p-UGAGGUAGUAGGUUGUAUAGUAUCCA; MIWI and MILI are mouse PIWI proteins and EfPiwi is from a freshwater sponge; tags in brackets are library labels; higher = faster piRNA-guided slicing of the target", "settings": "auxiliary factor: 500 nM mouse GTSF1", "summary_of_the_method": "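With or without 500 nM GTSF1 partner protein, 1 nM active affinity-purified piRISC carrying one synthetic guide was mixed with 0.1 nM transcribed, DNA-blocked target RNA library in HEPES–potassium acetate buffer at 33 °C for 0–8 or 0–960 min. Uncleaved targets were sequenced and normalised to depth and to weakly complementary targets, three trials were pooled, and k3 was capped at 0.0001 min^-1. The pre-steady-state cleavage rate came from a burst-and-steady-state fit.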", "values": [{"sequence": "GGAGACCUAUGAUUACAACCUACUAUCUCA", "pre-steady-state target cleavage rate": "0.00332 ± 0.0022"}, {"sequence": "GGAGACCUAUCUAAACAACCAACUACCUCA", "pre-steady-state target cleavage rate": "0.00401 ± 0.0024"}, {"sequence": "GGAGACCUAACUAUUCAACCUACUACCUCA", "pre-steady-state target cleavage rate": "0.138 ± 0.022"}, {"sequence": "GGAGACCUUACUAUACUACCUAGUACCUCA", "pre-steady-state target cleavage rate": "0.035 ± 0.0072"}, {"sequence": "GGAGACCUUACUAUACAACCGUACUACCUCA", "pre-steady-state target cleavage rate": "0.00868 ± 0.0053"}, {"sequence": "GGAGACCUAUGAUUACAACCUACUACCUCCA", "pre-steady-state target cleavage rate": "0.00682 ± 0.0026"}, {"sequence": "GGAGACCUAUCUAUACUAGCUACUACCUCA", "pre-steady-state target cleavage rate": "0.0865 ± 0.011"}, {"sequence": "GGAGACCUAUGUAUACAUCCUUCUACCUCA", "pre-steady-state target cleavage rate": "0.00859 ± 0.0018"}, {"sequence": "GGAGACCUAACUUACAACCUACUACCUCA", "pre-steady-state target cleavage rate": "0.0068 ± 0.0056"}, {"sequence": "GGAGAGGAUUCUAUAGAACCUACUACCUCA", "pre-steady-state target cleavage rate": "0.157 ± 0.011"}, {"sequence": "GGAGACGUUACUAUACAACCUAGUACCUCA", "pre-steady-state target cleavage rate": "0.0428 ± 0.0087"}, {"sequence": "GGAGACCUUACUUUAGAACCUACUACCUCA", "pre-steady-state target cleavage rate": "0.13 ± 0.01"}, {"sequence": "GGAGACCUAACAAUACAACCUACUAGCUCA", "pre-steady-state target cleavage rate": "0.0462 ± 0.017"}, {"sequence": "GGAGACCAUACUAUAGUUCCUACUACCUCA", "pre-steady-state target cleavage rate": "0.156 ± 0.019"}, {"sequence": "GGAGACCUUUCUAAACAACCUACUACCUCA", "pre-steady-state target cleavage rate": "0.0629 ± 0.012"}, {"sequence": "GGAGAGGAUACUAUACUACCUACAACCUCA", "pre-steady-state target cleavage rate": "0.102 ± 0.0092"}, {"sequence": "GGAGACCUAUGAUAACAACCUACUUGGUCA", "pre-steady-state target cleavage rate": "< 0.0001"}, {"sequence": "GGAGACCUAUCUAUUCAAGCUACUACCUCA", "pre-steady-state target cleavage rate": "0.196 ± 0.015"}, {"sequence": "GGAGACCUAUGAUAUGUUCCUACGUACCUCA", "pre-steady-state target cleavage rate": "< 0.0001"}, {"sequence": "GGAGACCUAUCUAUACAAGCUACUACGUCA", "pre-steady-state target cleavage rate": "0.112 ± 0.012"}, {"sequence": "GGAGACCAUACUAUACUUGGAUGAUGGAGA [g15:g23:cont:t1A]", "pre-steady-state target cleavage rate": "< 0.0001"}, {"sequence": "GGAGACGAUAGUAUACAACCAACUACCUCA", "pre-steady-state target cleavage rate": "0.00662 ± 0.0036"}, {"sequence": "GGAGACCAUACUAAUCAACCUACUACCUCA", "pre-steady-state target cleavage rate": "0.17 ± 0.019"}, {"sequence": "GGAGACCAUACUUUUCAACCUACUACCUCA", "pre-steady-state target cleavage rate": "0.153 ± 0.015"}, {"sequence": "GGAGACCUAUGAUAACAAACUACUACCUCA", "pre-steady-state target cleavage rate": "0.0114 ± 0.0029"}, {"sequence": "GGAGACCUUACUAUACAAGCUACUACGUCA", "pre-steady-state target cleavage rate": "0.203 ± 0.029"}, {"sequence": "GGAGACCUAUCUAUACAUCCUACUUCCUCA", "pre-steady-state target cleavage rate": "0.107 ± 0.019"}, {"sequence": "GGAGACCUUACUAUACAACCUUCUACCACA", "pre-steady-state target cleavage rate": "0.00842 ± 0.0039"}, {"sequence": "GGAGACCUAUGAAUACAAGCUACUACCUCA", "pre-steady-state target cleavage rate": "0.0349 ± 0.0069"}, {"sequence": "GGAGACCUAUGAUAUGUACCUACUACCUGCA", "pre-steady-state target cleavage rate": "< 0.0001"}, {"sequence": "GGAGACCAUACUAUACAACCUCUACCUCA", "pre-steady-state target cleavage rate": "0.00997 ± 0.0029"}, {"sequence": "GGAGACCUAUGUAUACAAGCUACUACCUCA", "pre-steady-state target cleavage rate": "0.147 ± 0.013"}, {"sequence": "GGAGACCUAACUAUACAAUCUACUACCUCA", "pre-steady-state target cleavage rate": "0.0713 ± 0.012"}, {"sequence": "GGAGACCUUACUAUACAACCUACUAGCUGA", "pre-steady-state target cleavage rate": "0.00949 ± 0.0037"}, {"sequence": "GGAGACCUAUGAUAACAAGCUACUACCUCA", "pre-steady-state target cleavage rate": "0.0133 ± 0.0028"}, {"sequence": "GGAGACCUAUCUAUACAUCCAACUACCUCA", "pre-steady-state target cleavage rate": "0.00941 ± 0.0034"}, {"sequence": "GGAGACCUAUCAAUUCAACCUACUACCUCA", "pre-steady-state target cleavage rate": "0.00721 ± 0.0029"}, {"sequence": "GGAGACCUAUGAAAACAACCUACUACCUCA", "pre-steady-state target cleavage rate": "0.0037 ± 0.0033"}, {"sequence": "GGAGACCUAUGUAUACAACCUACUAUCUCA", "pre-steady-state target cleavage rate": "0.0416 ± 0.0058"}, {"sequence": "GGAGAGGAUACUAUACAACCUACUAUCUCA", "pre-steady-state target cleavage rate": "0.131 ± 0.012"}]}]}
